An excerpt weighted towards active compounds, which were near 3.6% of everything screened.
Pf apPOL block = Pf-apPOL inhibitors, biochemical, fluorescence | Plasmodium falciparum apicoplast DNA polymerase (apPOL) | Recombinant Pf-apPOL, molecular beacon fluorescence, 1.5 h | inhibition, % at 10 µM | 210,000 compounds, 0.25% hits | AID 1794808, 2022
mHTT-CaM PPI inh = mutant huntingtin-calmodulin interaction inhibitors – biochemical, AlphaScreen, primary screen | inhibition, % at 15 µM | 190,000 compounds, 3.6% hits | AlphaScreen His-mHTT/GST-CaM binding, luminescence | P42858;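 note: 0% = both proteins with DMSO and 100% = one protein alone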
* hit, by the source's call; · = not tested or not shown. Cut-off read from the data, not from the text of the source: active = inhibition above about 50%; inactive = the rest.

SMILES	Pf apPOL block	mHTT-CaM PPI inh
O=C(CSc1ncc(CO)n1Cc1ccc2c(c1)OCO2)N1CCc2ccccc21	-2	16
COc1cc(Cl)cc(/C=C2\C(=O)NN(c3cccc(Cl)c3)C2=O)c1O	0	58*
Cc1ccc(NS(=O)(=O)c2ccc3c4c(cccc24)C(=O)N3)c(C)c1	-1	-27
COc1ccc(CCNC(=O)CC(NS(=O)(=O)c2ccc(C)cc2)c2ccco2)cc1OC (stereo not drawn)	-2	7
COc1ccc(OC)c(C2=NOC(C(=O)Nc3cccc(C(F)(F)F)c3)C2)c1 (stereo not drawn)	-6	-5
Cc1cc(Oc2ccc([N+](=O)[O-])cc2)nc(-n2nc(C)cc2C)n1	2	4
COc1cc(C)c(CN2CCc3c([nH]c4ccccc34)C2)cc1C	-7	100*
CC1=C(C(=O)Nc2ccc3c(c2)OCCO3)C2(CCCCC2)OC1=O	2	-6
COc1ccc(-c2cn3ccn(-c4ccc(F)c(F)c4)c(=O)c3n2)cc1OC	12	-6
CCCCN(CC)CCNC(=O)c1cc2cc3ccc(OC)cc3nc2s1	-2	-1
CC(C)C(=O)Nc1c2c(nn1-c1ccc(Oc3ccccc3)cc1)CSC2	5	65*
CC(=O)NC(CCCN=C(N)N)C(=O)O (stereo not drawn)	3	·
Cc1cccc(S(=O)(=O)N2CCC(c3noc(-c4ccc(F)cc4)n3)CC2)c1	0	1
COc1ccccc1/C=C1\SC(=O)N(CN2CCCC2)C1=O	-3	70*
O=C(/C=C/c1ccccc1)NC(Nc1ccccc1)C(Cl)(Cl)Cl (stereo not drawn)	-8	96*
CNc1cc(Nc2ccc(C)cc2)c2c3c(onc13)-c1ccccc1C2=O	2	95*
O=[N+]([O-])c1ccc(-c2csc(=Nc3ccccc3)n2CCO)cc1	1	32
COc1cc(/C=C2\NC(=O)NC2=O)cc(Br)c1O	-4	13
N#CC1=C(N)N(c2ccccc2)C2=C(C(=O)CCC2)C1c1ccsc1 (stereo not drawn)	-6	0
COc1ccccc1CNC(=O)c1cn2c(n1)COCC2	-1	-12
COc1cc(OC)c(-c2nc(-c3ccsc3)c(-c3ccccc3)[nH]2)cc1OC	-1	68*
COc1ccc(C(=O)C=Cc2cc(Cl)cc3c2OCOC3)c(OCc2ccccc2)c1	3	18
Cc1ccc(C)c(NC(=O)c2cnn3c2NC(c2ccco2)CC3C(F)(F)F)c1 (stereo not drawn)	-3	6
N#Cc1ccc(C(=O)N2CCCC2COc2ccc(C(=O)NC3CC3)cc2)cc1 (stereo not drawn)	-2	-5
CCCCC(=O)N1CCN(c2nc3c(s2)c(C)nn3-c2ccc(F)cc2)CC1	-2	-1
SMILES	Pf apPOL block	mHTT-CaM PPI inh
O=C(Nc1cccc2cccnc12)c1ccc(-n2ccnc2)nn1	5	61*
COc1cc(C(CCN2CCN(c3ccccc3)CC2)c2c(OC)cc(OC)c3c(C)cc(=O)oc23)cc(OC)c1OC (stereo not drawn)	-9	94*
COc1ccc(C2C(C#N)=C(N)N(c3ccc(F)cc3)C3=C2C(=O)CCC3)cc1OC (stereo not drawn)	7	5
Cc1ccccc1-c1nsc(SCC(=O)Nc2ccccc2C(F)(F)F)n1	-3	-18
Cc1ccc(C2=NN(C(=O)CN3CCC(C(N)=O)CC3)C(c3ccccc3)C2)c(C)c1 (stereo not drawn)	-2	56*
Cc1ccc(N(CCCCN2C(=O)c3ccccc3C2=O)C(=O)c2ccc([N+](=O)[O-])o2)cc1	-7	29
CCCCC1CCC(C(=O)Nc2c3c(nn2-c2ccc(OC)cc2)CS(=O)(=O)C3)CC1 (stereo not drawn)	1	58*
COc1ccc(C(=O)Nc2ccc(F)c(Cl)c2)cc1OC	-5	0
Fc1cccc(Cl)c1C1CC(c2ccc(Cl)cc2)Nc2ncnn21 (stereo not drawn)	-4	5
CCC(C)NC(=O)Cn1ccc2sccc2c1=O (stereo not drawn)	4	-2
CCn1ccc2c(cc(C(=O)Nc3ccc(C)c(F)c3)n2C)c1=O	-2	0
CC(C)(C)N=C1Nc2ncccc2NC12CCCN(C(=O)Cc1cccnc1)C2 (stereo not drawn)	-3	5
COc1cc2c(cc1OC)C(COc1cccc(C(F)(F)F)c1)N(C(=O)C(C)C)CC2 (stereo not drawn)	-1	96*

Assay outcomes (PubChem BioAssay)
